The full data set covers some 7,900 targets. This sample favours those with a hit. About 0.6% of all pairs of compound and target were hits.
Columns and labels:
Assay in all cases: log2 fold change, soluble protein after heating vs DMSO (PISA); higher = thermal stabilisation; K562 cells, 10 uM, 30 min; active = over 0.2 and 3.5 SD of the protein, either way, in both replicates (recomputed)
[1] = compound: CC[C@@H]1C(=O)N(C)c2cnc(Nc3ccc(C(=O)NC4CCN(C)CC4)cc3OC)nc2N1C1CCCC1
Method in brief: (§1)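 K562 cells at 2×10^6 cells/mL were given 10 μM compound for 30 min. Aliquots then went through 3 min of heating across 48°C-58°C, were pooled, and were extracted in PBS with 0.5% NP-40 at 4°C, and the supernatant after 21,000xg for 90 min was quantified by TMTpro 16plex LC-MS/MS with channel sums equalised. Thermal stability relative to control samples, from duplicates, is given as log2 fold change.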

volasertib = compound: CC[C@@H]1C(=O)N(C)c2cnc(Nc3ccc(C(=O)N[C@H]4CC[C@H](N5CCN(CC6CC6)CC5)CC4)cc3OC)nc2N1C(C)C [volasertib]
Method in brief: as §1

[2] = compound: CC[C@H](C)N1C=C(C2=C(C=C(C=C21)C3=CN=C(C=C3)N4CCNCC4)C(=O)NCC5=C(C=C(NC5=O)C)C)C
Method in brief: as §1

epoxomicin = compound: CC[C@H](C)[C@@H](C(=O)N[C@@H]([C@@H](C)O)C(=O)N[C@@H](CC(C)C)C(=O)[C@]1(CO1)C)NC(=O)[C@H]([C@@H](C)CC)N(C)C(=O)C [epoxomicin]
Method in brief: as §1

[3] = compound: CCn1c(C(=O)N(C2CC2)C2CC2)cc2c3c(ncn3C)c(Nc3cc(C)n(C)n3)nc21
Method in brief: as §1

[4] = compound: CCn1cc(-c2ccnc3[nH]c(-c4cccc(CN(C)C)c4)cc23)c(-c2ccc(NC(=O)N(C)C)cc2)n1
Method in brief: as §1

[5] = compound: CN(C)CC(=O)Nc1ccc2[nH]c(=O)c3ccccc3c2c1
Method in brief: as §1

rosiglitazone = compound: CN(CCOC1=CC=C(C=C1)C[C@H]2C(=O)NC(=O)S2)C3=CC=CC=N3 (racemic) [rosiglitazone]
Method in brief: as §1

[6] = compound: CN1C2=C(C3=C1C(=O)N(N=C3)CC4=CC(=CC=C4)N)SC(=C2)S(=O)C
Method in brief: as §1

[7] = compound: CN1CCC(CNc2ccc3ncc(-c4cccc(OC(F)(F)F)c4)n3n2)CC1
Method in brief: as §1

Measured: log2 fold change

TNFRSF10A (UniProt O00220)
Chain of UniProt O00220 (O00220 whole entry, looked up): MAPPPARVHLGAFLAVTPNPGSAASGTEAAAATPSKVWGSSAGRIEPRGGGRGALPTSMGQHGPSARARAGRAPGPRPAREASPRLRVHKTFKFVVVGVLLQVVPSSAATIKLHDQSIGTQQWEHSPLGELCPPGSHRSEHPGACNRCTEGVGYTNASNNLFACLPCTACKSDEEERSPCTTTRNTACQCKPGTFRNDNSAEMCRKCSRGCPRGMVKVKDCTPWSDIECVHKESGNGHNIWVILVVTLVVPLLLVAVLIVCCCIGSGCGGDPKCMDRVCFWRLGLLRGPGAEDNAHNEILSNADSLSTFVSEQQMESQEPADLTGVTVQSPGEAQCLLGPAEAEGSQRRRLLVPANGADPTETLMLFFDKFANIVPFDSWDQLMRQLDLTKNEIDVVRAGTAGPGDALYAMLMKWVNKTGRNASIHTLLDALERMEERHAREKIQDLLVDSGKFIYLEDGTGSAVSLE
inactive: [1] 0.046 | volasertib 0.001 | [2] -0.02 | epoxomicin -0.047 | [3] -0.037 | [4] -0.104 | [5] -0.123 | rosiglitazone -0.053 | [6] -0.02 | [7] -0.007

WASH2P (UniProt Q6VEQ5)
inactive: [1] -0.071 | volasertib -0.163 | [2] 0.024 | epoxomicin 0 | [3] 0.002 | [4] 0.037 | [5] 0.021 | rosiglitazone 0.033 | [6] 0.012 | [7] -0.067

VPS13B (UniProt Q7Z7G8)
Chain of UniProt Q7Z7G8 (Q7Z7G8 whole entry, looked up): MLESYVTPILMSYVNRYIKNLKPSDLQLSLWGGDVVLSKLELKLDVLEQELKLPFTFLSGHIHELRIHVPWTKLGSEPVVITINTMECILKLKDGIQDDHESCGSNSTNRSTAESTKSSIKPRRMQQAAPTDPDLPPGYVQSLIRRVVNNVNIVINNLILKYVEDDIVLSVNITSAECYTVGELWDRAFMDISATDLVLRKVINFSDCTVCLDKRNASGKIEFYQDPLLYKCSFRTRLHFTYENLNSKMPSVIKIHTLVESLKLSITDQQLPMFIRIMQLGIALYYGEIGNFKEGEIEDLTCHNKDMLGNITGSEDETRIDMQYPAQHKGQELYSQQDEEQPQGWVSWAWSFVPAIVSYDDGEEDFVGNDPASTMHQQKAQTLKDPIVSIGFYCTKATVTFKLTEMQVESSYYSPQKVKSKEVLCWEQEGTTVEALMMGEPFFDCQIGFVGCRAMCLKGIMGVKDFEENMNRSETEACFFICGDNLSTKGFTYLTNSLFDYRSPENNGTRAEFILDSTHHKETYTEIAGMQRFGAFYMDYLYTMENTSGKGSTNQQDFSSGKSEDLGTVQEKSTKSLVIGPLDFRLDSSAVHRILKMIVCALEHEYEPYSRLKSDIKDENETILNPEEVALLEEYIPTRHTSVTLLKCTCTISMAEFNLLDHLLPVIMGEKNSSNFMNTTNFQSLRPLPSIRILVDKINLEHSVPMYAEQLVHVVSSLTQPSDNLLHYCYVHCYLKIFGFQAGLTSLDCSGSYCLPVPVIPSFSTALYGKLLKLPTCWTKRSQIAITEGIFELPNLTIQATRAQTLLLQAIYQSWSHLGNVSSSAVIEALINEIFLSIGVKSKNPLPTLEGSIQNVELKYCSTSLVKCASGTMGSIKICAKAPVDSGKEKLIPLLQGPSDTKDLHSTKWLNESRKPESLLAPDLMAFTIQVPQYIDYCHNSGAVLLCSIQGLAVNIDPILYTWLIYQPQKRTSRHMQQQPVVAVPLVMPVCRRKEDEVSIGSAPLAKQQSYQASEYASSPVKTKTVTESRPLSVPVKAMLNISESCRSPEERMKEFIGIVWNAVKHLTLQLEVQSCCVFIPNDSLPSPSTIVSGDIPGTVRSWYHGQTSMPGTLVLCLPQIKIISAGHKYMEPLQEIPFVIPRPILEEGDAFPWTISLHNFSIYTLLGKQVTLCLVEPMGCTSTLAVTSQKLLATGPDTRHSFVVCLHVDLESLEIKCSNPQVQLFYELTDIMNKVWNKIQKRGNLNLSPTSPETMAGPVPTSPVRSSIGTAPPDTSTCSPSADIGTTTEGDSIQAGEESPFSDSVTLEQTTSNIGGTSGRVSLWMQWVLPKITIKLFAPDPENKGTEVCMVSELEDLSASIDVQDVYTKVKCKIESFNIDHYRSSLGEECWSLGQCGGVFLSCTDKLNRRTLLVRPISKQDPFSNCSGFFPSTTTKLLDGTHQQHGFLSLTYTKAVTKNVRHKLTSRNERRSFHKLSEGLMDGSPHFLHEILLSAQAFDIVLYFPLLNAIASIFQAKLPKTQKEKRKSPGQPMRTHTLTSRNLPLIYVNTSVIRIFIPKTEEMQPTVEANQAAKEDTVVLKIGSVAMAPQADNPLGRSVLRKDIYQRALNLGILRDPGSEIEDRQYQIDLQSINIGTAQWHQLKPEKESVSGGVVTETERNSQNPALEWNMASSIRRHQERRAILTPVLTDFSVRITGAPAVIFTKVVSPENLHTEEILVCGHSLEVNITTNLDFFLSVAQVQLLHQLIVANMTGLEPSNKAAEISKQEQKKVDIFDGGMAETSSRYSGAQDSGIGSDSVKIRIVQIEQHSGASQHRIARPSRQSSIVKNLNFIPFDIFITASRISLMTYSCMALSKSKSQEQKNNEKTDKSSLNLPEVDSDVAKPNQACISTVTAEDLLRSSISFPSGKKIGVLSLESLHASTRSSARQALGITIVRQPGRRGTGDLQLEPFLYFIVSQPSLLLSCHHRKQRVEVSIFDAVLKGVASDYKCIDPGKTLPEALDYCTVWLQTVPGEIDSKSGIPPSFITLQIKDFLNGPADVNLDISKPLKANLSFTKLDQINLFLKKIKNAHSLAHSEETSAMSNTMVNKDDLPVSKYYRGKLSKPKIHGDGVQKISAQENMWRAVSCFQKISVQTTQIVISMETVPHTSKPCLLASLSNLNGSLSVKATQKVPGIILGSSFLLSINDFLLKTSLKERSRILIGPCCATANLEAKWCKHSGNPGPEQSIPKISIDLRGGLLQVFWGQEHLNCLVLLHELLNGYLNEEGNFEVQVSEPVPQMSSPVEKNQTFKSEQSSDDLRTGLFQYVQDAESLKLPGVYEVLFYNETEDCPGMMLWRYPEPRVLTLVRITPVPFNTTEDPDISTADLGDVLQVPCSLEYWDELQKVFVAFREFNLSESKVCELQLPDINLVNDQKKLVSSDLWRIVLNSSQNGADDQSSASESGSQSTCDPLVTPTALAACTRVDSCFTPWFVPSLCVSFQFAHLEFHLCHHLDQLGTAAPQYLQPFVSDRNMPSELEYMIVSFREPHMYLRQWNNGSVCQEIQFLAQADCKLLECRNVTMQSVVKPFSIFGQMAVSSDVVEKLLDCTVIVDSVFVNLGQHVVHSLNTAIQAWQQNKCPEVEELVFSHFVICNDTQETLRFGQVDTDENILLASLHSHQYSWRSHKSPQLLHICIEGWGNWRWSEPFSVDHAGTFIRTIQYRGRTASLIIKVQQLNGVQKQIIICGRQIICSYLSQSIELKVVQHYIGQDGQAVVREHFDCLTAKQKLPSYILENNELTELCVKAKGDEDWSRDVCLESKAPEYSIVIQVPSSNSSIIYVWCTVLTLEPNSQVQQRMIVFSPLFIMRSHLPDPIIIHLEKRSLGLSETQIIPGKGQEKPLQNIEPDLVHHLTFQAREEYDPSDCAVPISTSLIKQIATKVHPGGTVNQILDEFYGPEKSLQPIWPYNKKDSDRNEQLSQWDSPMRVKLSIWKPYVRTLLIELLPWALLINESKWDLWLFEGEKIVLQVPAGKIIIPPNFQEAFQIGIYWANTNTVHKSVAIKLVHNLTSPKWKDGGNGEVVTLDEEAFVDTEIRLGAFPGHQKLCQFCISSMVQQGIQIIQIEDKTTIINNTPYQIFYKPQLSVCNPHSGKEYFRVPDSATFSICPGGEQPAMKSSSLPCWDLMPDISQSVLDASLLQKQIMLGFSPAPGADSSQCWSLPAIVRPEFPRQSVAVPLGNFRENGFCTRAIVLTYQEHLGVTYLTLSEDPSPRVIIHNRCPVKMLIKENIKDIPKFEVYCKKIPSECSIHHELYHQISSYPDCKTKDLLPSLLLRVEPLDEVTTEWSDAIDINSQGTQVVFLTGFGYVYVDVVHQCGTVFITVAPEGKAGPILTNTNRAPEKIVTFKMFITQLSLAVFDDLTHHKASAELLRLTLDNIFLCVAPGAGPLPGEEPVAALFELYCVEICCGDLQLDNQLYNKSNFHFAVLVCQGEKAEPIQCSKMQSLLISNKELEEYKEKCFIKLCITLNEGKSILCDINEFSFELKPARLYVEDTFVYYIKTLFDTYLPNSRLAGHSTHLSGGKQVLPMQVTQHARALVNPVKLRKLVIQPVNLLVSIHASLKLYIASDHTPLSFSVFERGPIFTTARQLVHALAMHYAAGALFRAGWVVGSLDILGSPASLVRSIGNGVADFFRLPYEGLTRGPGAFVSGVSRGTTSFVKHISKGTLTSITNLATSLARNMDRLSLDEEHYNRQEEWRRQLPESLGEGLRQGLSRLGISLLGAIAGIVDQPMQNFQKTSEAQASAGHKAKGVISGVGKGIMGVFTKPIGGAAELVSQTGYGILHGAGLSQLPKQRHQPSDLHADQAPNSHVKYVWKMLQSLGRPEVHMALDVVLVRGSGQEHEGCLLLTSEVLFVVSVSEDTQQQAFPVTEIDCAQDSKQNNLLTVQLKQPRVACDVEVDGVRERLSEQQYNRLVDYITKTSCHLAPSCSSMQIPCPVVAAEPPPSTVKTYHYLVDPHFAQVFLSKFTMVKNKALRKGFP
inactive: [1] -0.01 | volasertib -0.088 | [2] 0.004 | epoxomicin 0.019 | [3] -0.016 | [4] -0.008 | [5] -0.028 | rosiglitazone 0.011 | [6] -0.053 | [7] -0.109

TMEM161A (UniProt Q9NX61)
inactive: [1] 0.033 | [2] -0.08 | epoxomicin 0.049 | [3] 0.034 | [4] 0.014 | [5] -0.009 | rosiglitazone 0.088 | [6] -0.026 | [7] -0.265
active: volasertib -0.477

WASHC2C, A0A096LPC5
active: [7] -0.507
inactive: [1] 0.034 | volasertib -0.111 | [2] -0.03 | epoxomicin -0.016 | [3] 0.063 | [4] -0.132 | [5] 0.012 | rosiglitazone 0.067 | [6] 0.142

UTP4 (UniProt Q969X6)
active: [7] 0.233
inactive: [1] 0.032 | volasertib 0.006 | [2] -0.017 | epoxomicin -0.02 | [3] 0.001 | [4] 0.043 | [5] -0.036 | rosiglitazone -0.006 | [6] -0.061

TXN2 (UniProt Q99757)
Chain of UniProt Q99757 (Q99757 whole entry, looked up): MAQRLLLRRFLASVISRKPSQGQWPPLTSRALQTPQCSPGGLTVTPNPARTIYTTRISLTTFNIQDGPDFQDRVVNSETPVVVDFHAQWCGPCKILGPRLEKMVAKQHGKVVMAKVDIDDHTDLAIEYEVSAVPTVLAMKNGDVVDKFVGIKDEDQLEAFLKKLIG
inactive: [1] -0.037 | volasertib 0.051 | [2] -0.029 | epoxomicin 0.082 | [3] -0.038 | [4] -0.089 | [5] -0.096 | rosiglitazone -0.027 | [6] 0.03 | [7] 0.083

WDR7 (UniProt Q9Y4E6)
inactive: [1] -0.09 | [2] 0.027 | epoxomicin -0.007 | [3] -0.085 | [4] -0.007 | [5] 0.279 | rosiglitazone 0.082 | [6] 0.034 | [7] -0.199
active: volasertib -0.415

VAMP7 (UniProt P51809)
inactive: [1] -0.057 | volasertib -0.019 | [2] 0.009 | epoxomicin 0.045 | [3] 0.012 | [4] -0.026 | [5] 0.014 | rosiglitazone -0.022 | [6] -0.07 | [7] -0.181

TNPO1 (UniProt Q92973)
inactive: [1] -0.182 | [2] 0.046 | epoxomicin -0.016 | [3] 0.021 | [4] -0.025 | [5] 0.018 | rosiglitazone 0.012 | [6] -0.019 | [7] -0.055
active: volasertib -0.379

TMEM41A (UniProt Q96HV5)
inactive: [1] 0.036 | volasertib 0.035 | [2] -0.05 | epoxomicin -0.055 | [3] 0.021 | [4] 0.165 | [5] -0.049 | rosiglitazone -0.002 | [6] 0 | [7] 0.01

TRAPPC13 isoform 5 (UniProt A5PLN9)
inactive: [1] -0.055 | volasertib -0.34 | [2] 0.044 | epoxomicin -0.014 | [3] -0.072 | [4] -0.068 | [5] 0.078 | rosiglitazone 0.087 | [6] 0.042 | [7] -0.187

WDR46 (UniProt O15213)
inactive: [1] 0.195 | volasertib 0.073 | [2] -0.085 | epoxomicin -0.417 | [3] 0.008 | [4] 0.288 | [5] -0.2 | rosiglitazone -0.077 | [6] 0.311 | [7] 0.389

WDR43 (UniProt Q15061)
inactive: [1] 0.029 | volasertib -0.029 | [2] -0.04 | epoxomicin -0.026 | [3] 0 | [4] 0.036 | [5] 0.004 | rosiglitazone -0.025 | [6] -0.04 | [7] 0.192

XPO5 (UniProt Q9HAV4)
inactive: [1] -0.122 | [2] 0.063 | epoxomicin 0.073 | [3] 0.01 | [4] -0.04 | [5] 0.018 | rosiglitazone 0.035 | [6] -0.027
active: volasertib -0.263 | [7] -0.302

UFM1 isoform 2 (UniProt P61960)
inactive: [1] 0.116 | volasertib 0.012 | [2] 0.069 | epoxomicin 0.029 | [3] 0.034 | [4] -0.001 | [5] 0.114 | rosiglitazone -0.03 | [6] 0.004 | [7] -0.005

TMEM223 (UniProt A0PJW6)
Chain of UniProt A0PJW6 (A0PJW6 whole entry, looked up): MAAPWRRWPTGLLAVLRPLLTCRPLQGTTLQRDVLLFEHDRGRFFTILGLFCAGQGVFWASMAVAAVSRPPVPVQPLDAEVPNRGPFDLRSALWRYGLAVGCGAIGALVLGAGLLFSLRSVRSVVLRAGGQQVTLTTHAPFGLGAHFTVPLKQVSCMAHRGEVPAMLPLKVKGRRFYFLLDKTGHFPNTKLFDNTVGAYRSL
active: [7] -0.271
inactive: [1] -0.004 | volasertib 0.043 | [2] 0.035 | epoxomicin -0.01 | [3] -0.009 | [4] 0.022 | [5] -0.015 | rosiglitazone 0.032 | [6] -0.022

TUBAL3 (UniProt A6NHL2)
inactive: [1] 0.144 | volasertib -0.497 | [2] -0.052 | epoxomicin -0.11 | [3] -0.023 | [4] -0.013 | [5] -0.061 | rosiglitazone 0.139 | [6] 0.03 | [7] -0.067

WASHC3 (UniProt Q9Y3C0)
inactive: [1] -0.015 | volasertib -0.066 | [2] -0.058 | epoxomicin 0.067 | [3] -0.025 | [4] 0.007 | [5] -0.002 | rosiglitazone 0.026 | [6] -0.03
active: [7] -0.245

VPS11 (UniProt Q9H270)
inactive: [2] 0.14 | epoxomicin 0.025 | [3] -0.097 | [4] -0.074 | [5] 0.059 | rosiglitazone 0.077 | [6] 0.03 | [7] -0.244
active: [1] -0.284 | volasertib -0.53

WARS2 (UniProt Q9UGM6)
inactive: [1] -0.07 | [2] 0.099 | epoxomicin 0.016 | [3] 0.043 | [4] -0.03 | [5] 0.043 | rosiglitazone 0.074 | [6] -0.055 | [7] -0.099
active: volasertib -0.323

WDR62 isoform 4 (UniProt O43379)
inactive: [1] -0.02 | [2] 0.04 | epoxomicin 0 | [3] 0.006 | [4] 0.007 | [5] -0.035 | rosiglitazone 0.064 | [6] 0.047 | [7] -0.161
active: volasertib -0.496

UBE2Q1 (UniProt Q7Z7E8)
active: volasertib -0.295
inactive: [1] -0.087 | [2] 0.015 | epoxomicin -0.042 | [3] -0.075 | [4] -0.048 | [5] 0.027 | rosiglitazone 0.061 | [6] -0.007 | [7] -0.212

TRAPPC11 (UniProt Q7Z392)
active: volasertib -0.275
inactive: [1] -0.045 | [2] 0.015 | epoxomicin 0.016 | [3] -0.049 | [4] -0.032 | [5] 0.032 | rosiglitazone -0.027 | [6] 0.004 | [7] -0.127

TMEM9 (UniProt Q9P0T7)
Chain of UniProt Q9P0T7 (Q9P0T7 whole entry, looked up): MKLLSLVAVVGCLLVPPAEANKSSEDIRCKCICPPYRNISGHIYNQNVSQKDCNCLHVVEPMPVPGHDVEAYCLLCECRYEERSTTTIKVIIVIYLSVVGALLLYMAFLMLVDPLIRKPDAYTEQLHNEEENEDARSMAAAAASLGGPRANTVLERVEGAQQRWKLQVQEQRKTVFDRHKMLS
inactive: [1] -0.112 | volasertib -0.07 | [2] -0.05 | [3] -0.018 | [4] 0.015 | [5] 0.004 | rosiglitazone -0.157 | [6] -0.015 | [7] -0.007
active: epoxomicin 0.296

TOM1L1 (UniProt O75674)
inactive: [1] 0.072 | volasertib -0.052 | [2] 0.027 | epoxomicin 0.013 | [3] -0.023 | [4] -0.004 | [5] 0.043 | rosiglitazone 0.062 | [6] -0.053
active: [7] 0.385

VPS39 (UniProt Q96JC1)
active: volasertib -0.354
inactive: [1] -0.206 | [2] 0.054 | epoxomicin -0.017 | [3] -0.033 | [4] -0.091 | [5] 0.022 | rosiglitazone 0.044 | [6] 0.008 | [7] -0.187

— the supplement of paper PMC10849652
